Experimental data reported in PubChem BioAssay (Tox21).
Results filed as inconclusive are left out. Where a call stands in place of a potency, no number is given. Unmarked numbers belong to inactive results. The source made the active and inactive calls. Calls come from the whole dose curve; as a rule, active = well fitted cell-killing curve with a large enough effect in the repeat runs; inconclusive = weak or mixed curves, or effect the other way; inactive = no such curve, though single readings can be large or run the other way.

experiment: qHTS assay to identify small molecule antagonists of the vitamin D receptor (VDR) signaling pathway - cell viability counter screen (AID 743225); conditions: VDR-bla HEK293T viability, CellTiter-Glo luminescence, 16 h; series mostly up to 61 µM; note: nearly all actives have a fitted effect of over 50% in size
Excerpt: U.S. Tox21 Program National Center for Advancing Translational Sciences [NCATS] NIH Chemical Genomics Center [NCGC] U.S. Environmental Protection Agency [EPA] National Institutes of Environmental Health Sciences [NIEHS] National Toxicology Program [NTP] U.S. Food and Drug Administration [FDA] Tox21 Assay Overview: The vitamin D receptor (VDR), a member of nuclear hormone receptor superfamily, plays a critical role in calcium homeostasis and bone metabolism. It is also involved in cell differentiation and growth, and thrombogenicity. To identify the compounds that inhibit VDR signaling, the VDR-UAS-bla HEK 293T cell line (Invitrogen, Carlsbad, CA, USA) containing a beta-lactamase reporter gene under the control of an upstream activator sequence (UAS) was used to screen the Tox21 10K compound library. The cytotoxicity of the Tox21 compound library against the VDR-bla cell line was tested in parallel by measuring the cell viability using CellTiter-Glo assay (Promega, Madison, WI) in the same wells.
Tox21 Assay Protocol Summary: VDR-bla cells were dispensed at 2,000 cells/5 uL of assay medium per well into black wall/clear-bottom 1536-well plates using a Multidrop Combi (Thermo Fisher Scientific, Waltham, MA) dispenser. After the assay plates were incubated at a 37C and 5% CO2 for 4 h, 23 nL of compounds dissolved in DMSO, positive controls or DMSO only was transferred to the assay plate by a Pintool station (Kalypsys, San Diego, CA), followed by addition of 1 uL of 1-alpha, 25-Dihydroxy Vitamin D3 (3 nM, final concentration in the wells) using a Bioraptr Flying Reagent Dispenser (FRD) workstation (Beckman Coulter, Indianapolis, IN). The plates were incubated at 37C and 5% CO2 for 16 h, and then 1 uL of LiveBLAzerTM B/G FRET substrate was added using a Bioraptr FRD. The plates were incubated at room temperature for 2 h and fluorescence intensity was measured by an Envision plate reader (PerkinElmer, Shelton, CT). For cell viability readout that measures cytotoxicity, 3 ul/well of CellTiter-Glo reagent was added into the assay plates using a Bioraptr FRD. After 30 min incubation at room temperature, the luminescence intensity in the plates was measured using a ViewLux plate reader (PerkinElmer).
Potency is the fitted concentration of half-maximal effect.

SMILES	Potency	viability change, negative = cytotoxic
OC[C@H]1O[C@H](O[C@H]2O[C@H](CO)[C@@H](O)[C@H](O)[C@H]2O)[C@H](O)[C@@H](O)[C@@H]1O	inactive	
CCCCCCC1CCCC(=O)O1 (stereo not given)	inactive	
OC1CCC(C2CCCCC2)CC1 (stereo not given)	inactive	
CC(C)(C)NSc1nc2ccccc2s1	inactive	
C1CCC(SSC2CCCCC2)CC1	inactive	
NC[C@H]1O[C@H](O[C@H]2[C@H](O[C@@H]3O[C@H](CO)[C@@H](O)[C@H]3O)C(O)[C@H](N)C[C@@H]2N)[C@H](N)[C@@H](O)[C@@H]1O (stereo not given in full)		-0.622% [at 6.95 µM]
COc1cc(C)ccc1O	inactive	
C=C(C)C(=O)OCCCCCCCCCC	inactive	
O=C(O)c1cc(N=Nc2ccc([N+](=O)[O-])cc2)ccc1O	inactive	
O=c1[nH]c2ccccc2n1CCCN1CCN(C(c2ccccc2)c2ccccc2)CC1	inactive	
CNC(=O)c1ccccc1Sc1ccc2c(/C=C/c3ccccn3)n[nH]c2c1	23.9 µM (active)	
CC(C)NC[C@@H](O)COc1ccc(CC(N)=O)cc1	inactive	
CC(C)OC(=O)C(O)(CC(=O)O)CC(=O)O	inactive	
OCC(F)(F)F	inactive	
O=C(O)Cc1ccc2c(c1)C(=O)c1ccccc1CO2	inactive	
Fc1ccc(C(c2ccc(F)cc2)N2CCNCC2)cc1	16.9 µM (active)	
Cc1nc2n(c(=O)c1CCN1CCC(c3noc4cc(F)ccc34)CC1)CCCC2	inactive	
CC1(C)CCC[C@]2(C)[C@H]3CCO[C@]3(C)CC[C@@H]12	inactive	
COc1cc(S(=O)(=O)O)c(C)cc1N=Nc1c(O)ccc2cc(S(=O)(=O)O)ccc12	inactive	
O=C(O)Cc1ccccc1Nc1c(Cl)cccc1Cl	inactive	

SMILES	Potency	viability change, negative = cytotoxic
O=C(Oc1ccccc1)Oc1ccccc1	inactive	
COC(=O)c1ccccc1C	inactive	
FC(F)(F)c1cccc(Cl)c1	inactive	
CCC(COC(=O)CCS)(COC(=O)CCS)COC(=O)CCS	inactive	
C[C@H]1NCc2cc(-c3ccc4c(=O)c(C(=O)O)cn(C5CC5)c4c3OC(F)F)ccc21	inactive	
CC(C)(C)c1ccc(C(O)CCCN2CCC(C(O)(c3ccccc3)c3ccccc3)CC2)cc1 (stereo not given)	inactive	
C=CC(C)(CCC=C(C)C)OC=O (stereo not given)	inactive	
O=[N+]([O-])c1cccc(C(F)(F)F)c1	inactive	
CC1=Nc2ccccc2C1(C)C	inactive	
CC[N+](CC)(CC)CCOc1ccc(/C=C/c2ccccc2)cc1	inactive	
C/C=C/C=C/COC(=O)C(C)C	inactive	
CCCCC(CC)COC(=O)CCCCC(=O)OCc1ccccc1 (stereo not given)	inactive	
C#Cc1ccc(-c2ccccc2F)cc1	inactive	
C#C[C@]1(OC(C)=O)CC[C@H]2[C@@H]3CCC4=C/C(=N/O)CC[C@@H]4[C@H]3CC[C@@]21CC	inactive	
CCCCCCCCCCCCOCCOCCOCCOCCOCCOCCOCCOCCOCCO	10.7 µM (active)	
O=C(Nc1ccc2c(O)c(N=Nc3ccc(N=Nc4ccc(S(=O)(=O)O)cc4)cc3)c(S(=O)(=O)O)cc2c1)c1ccccc1	inactive	
CCCC1CCC(=O)CC1	inactive	
Oc1cc(Cl)cc(Cl)c1Cl	inactive	
CC(C)(C)C1CCC(=O)CC1	inactive	
CCCCCC(C)OC(=O)COc1ccc(Cl)c2cccnc12 (stereo not given)	inactive	
